# Laboratory results taken from PMC6212790, “How bacterial xenogeneic silencer rok distinguishes foreign from self DNA in its resident genome”.
# Over roughly 33,000 sequences, “e-score” has its median near -0.037; the highest 2% begin near 0.34. Many of the other results were omitted from the sample, so the highest values are more common in it than they were.
# Molecular target: T1, GST-Rok (full length) (Bacillus subtilis subsp. subtilis str. …, UniProt O34857 1-191)
# T1 sequence: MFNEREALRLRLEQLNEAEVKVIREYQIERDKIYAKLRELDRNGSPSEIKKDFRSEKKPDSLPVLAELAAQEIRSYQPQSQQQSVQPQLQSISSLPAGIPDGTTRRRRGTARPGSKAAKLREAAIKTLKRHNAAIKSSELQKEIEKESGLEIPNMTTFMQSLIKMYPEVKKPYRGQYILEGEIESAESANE
# Experiment: protein binding microarray; Rok is a gene silencer of Bacillus subtilis; high values mean tight binding
# Conditions: protein: recombinant; tags: GST (pTH5325, pDEST15-Magic modified); dsDNA, one strand shown
# Method in brief: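 Each has a 25-mer constant primer and a 35-mer variable part from a de Bruijn sequence of order 10, covering every non-palindromic 8-mer at least 32 times (palindromic 16). Preference for each 8-mer is given as a rank-based, unitless enrichment score (E-score). Its range runs from 0.5 (most favored) to −0.5 (most disfavored).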
row,Sequence,binding signal
1,CAAATATA,0.345 E-score
2,CACTCTCA,-0.109 E-score
3,CTTATATA,0.253 E-score
4,AGTTTTAC,0.301 E-score
5,GACAACTA,0.333 E-score
6,ACGGTATA,0.252 E-score
7,CAATATCA,0.183 E-score
8,TGGTATAA,0.349 E-score
9,ACATTAAA,0.108 E-score
10,AGGTTACG,-0.0671 E-score
11,GAATTATA,0.326 E-score
12,AAAATTAC,0.248 E-score
13,AGTAGAAG,0.228 E-score
14,AGATACTA,0.348 E-score
15,ACTACTCT,0.184 E-score
16,ATTACGTA,0.38 E-score
17,ACACTAGT,0.32 E-score
18,ACAAATTC,0.238 E-score
19,GGTAAAAA,0.349 E-score
20,ATTATCTG,0.284 E-score
21,AACAAACA,0.0686 E-score
22,ACCTTAGA,0.00282 E-score
23,AATATATC,0.412 E-score
24,GAGCGAGA,-0.17 E-score
25,CGAGTAGA,0.0915 E-score
26,CAATGATG,0.161 E-score

row,Sequence,binding signal
1,AATTGTGG,-0.0645 E-score
2,ATGTGCTA,0.222 E-score
3,ATAATACC,0.174 E-score
4,AGGAAGTG,-0.139 E-score
5,ACAGTGTA,0.268 E-score
6,ATGTATAA,0.385 E-score
7,AATATAGT,0.359 E-score
8,CAGTACTA,0.279 E-score
9,ACCAGAGG,-0.0915 E-score
10,CTAATAGA,0.0426 E-score
11,ATATAGTC,0.25 E-score
12,CATCTACC,0.291 E-score
13,CCACTAAG,-0.137 E-score
14,ATTGGCTC,-0.0706 E-score
15,CAATTACC,0.133 E-score
16,AGCTGCCT,-0.125 E-score
17,CCTAATTA,0.228 E-score
18,ACATATAT,0.378 E-score
19,GATATAAA,0.33 E-score
20,AAAACTCT,0.171 E-score
21,CCATGTAG,0.271 E-score
22,ACACTAAA,0.174 E-score
23,CCTATCTC,0.168 E-score
24,GGATTCAC,-0.0831 E-score
25,CTCATAAG,-0.129 E-score
26,CCAAACCA,-0.0489 E-score

row,Sequence,binding signal
1,AACCTCAT,-0.155 E-score
2,GTAGTAAC,0.321 E-score
3,ACATCTCG,-0.0379 E-score
4,ATAGAAGC,0.307 E-score
5,AATCTACC,0.437 E-score
6,ACGGTTGC,-0.00987 E-score
7,CTAAAATA,0.262 E-score
8,CACTACCG,0.0654 E-score
9,AGATAAGG,0.0533 E-score
10,ACGGAGCG,-0.13 E-score
11,GAATTTAC,0.268 E-score
12,AAATCTAG,0.35 E-score
13,CAACTAGA,0.247 E-score
14,AACTAAAG,-0.0498 E-score
15,ACTACTGA,0.323 E-score
16,CGTTCTGA,-0.0208 E-score
17,CATATGCA,0.117 E-score
18,TACTTACA,0.331 E-score
19,ATTGGTGA,0.0777 E-score
20,TATACAAA,0.402 E-score
21,ACTAGTAC,0.41 E-score
22,CCAAACTC,-0.0373 E-score
23,CTACTAAC,0.324 E-score
24,AAACCAAA,-0.0651 E-score
